# Where “and” joins values, the source holds several entries; their conditions need not be identical. Identical values can stand only once. Inconclusive results are not listed. The source holds several records for some structures; these can differ, active in one and inactive in another. Calls of active or inactive are those of the source. Unless noted, the call rests on the fitted dose curve; in most records, active means well fitted curve in the direction sought with a large enough effect; inconclusive means small, poorly fitted or top-dose-only effect, or another doubt; inactive means no such curve, though single readings can be large; an effect the other way counts as inactive or inconclusive.
# Target: Cytochrome P450 2D6 (Homo sapiens) (UniProt P10635)
# Test: Cytochrome P450 family 2 subfamily D member 6 (CYP2D6) small molecule antagonists: luciferase biochemical (cell-free) qHTS assay (AID 1645840; active means well fitted curve in the direction sought with a large enough effect in the repeat runs; an effect the other way counts as inactive or inconclusive; further: nearly all actives have a fitted effect of over 55% in size; further: potency means the concentration at half of the fitted maximal effect)
# Details: P450-Glo CYP2D6 enzyme, luciferin luminescence, 1 h; series mostly up to 57.4 µM; activity change, negative = inhibition: at the top concentration
# How it was run: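 P450-Glo CYP2D6 system: proluciferin substrate converted by enzyme to luciferin, read by luminescence proportional to activity. Enzyme-substrate mix with compound 10 min at room temperature, then NADPH regeneration 1 h before detection reagent.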
# On the % scale 0 is the no-effect control and ±100 the full control effect.
# Sequence of Cytochrome P450 2D6 (Homo sapiens) (P10635 whole entry, looked up): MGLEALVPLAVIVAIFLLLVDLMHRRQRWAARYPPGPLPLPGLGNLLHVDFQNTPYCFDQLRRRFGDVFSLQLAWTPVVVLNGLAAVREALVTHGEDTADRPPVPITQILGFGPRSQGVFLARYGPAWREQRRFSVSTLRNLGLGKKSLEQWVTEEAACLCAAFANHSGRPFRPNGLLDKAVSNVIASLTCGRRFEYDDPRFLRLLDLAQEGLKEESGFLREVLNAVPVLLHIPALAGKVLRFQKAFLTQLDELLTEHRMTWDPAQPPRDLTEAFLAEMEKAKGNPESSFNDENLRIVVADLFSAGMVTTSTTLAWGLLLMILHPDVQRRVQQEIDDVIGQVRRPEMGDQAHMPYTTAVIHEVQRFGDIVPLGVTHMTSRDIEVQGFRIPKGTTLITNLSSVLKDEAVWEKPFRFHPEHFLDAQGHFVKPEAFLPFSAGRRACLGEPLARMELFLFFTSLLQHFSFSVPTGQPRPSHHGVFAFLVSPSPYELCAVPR
SMILES,"activity change, negative = inhibition",Potency
O=C(COCC(=O)N1CCN(C(c2ccccc2)c2ccccc2)CC1)Nc1ccc(Cl)cc1C(=O)O,-25.4% (inactive),
Cc1c(F)cc(C(=O)NC2CC2)cc1-c1ccc(C(=O)NCC(C)(C)C)cn1,0.429% (inactive),
Nc1ncnc2c1C(=O)N(c1ccc(C3CCC(CC(=O)O)CC3)cc1)CCO2 (centres undefined),3.48% (inactive),
CCCCOc1nc(N)c2c(n1)N(Cc1cccc(CN3CCCC3)c1)CC(=O)N2,,3.38 µM (active)
Cc1c(Cc2ccc3ccccc3n2)c2cc(F)ccc2n1CC(=O)O,-4.38% (inactive),
Cc1cccc(-c2nn3c(c2-c2ccnc4ccc(C(N)=O)cc24)CCC3)n1,2.55% (inactive),

# Target: Cytochrome P450 2C9 (Homo sapiens) (UniProt P11712)
# Test: Cytochrome P450 family 2 subfamily C member 9 (CYP2C9) small molecule antagonists: luciferase biochemical (cell-free) qHTS assay (AID 1645842; active means well fitted curve in the direction sought with a large enough effect in the repeat runs; an effect the other way counts as inactive or inconclusive; further: nearly all actives have a fitted effect of over 55% in size; further: potency means the concentration at half of the fitted maximal effect)
# Details: P450-Glo CYP2C9 enzyme assay, luciferin luminescence; series mostly up to 57.4 µM; activity change, negative = inhibition: at the top concentration
# How it was run: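 P450-Glo CYP2C9 system: proluciferin substrate with enzyme in mix containing 0.4% BSA, 10 min at room temperature, then NADPH regeneration solution added and incubated 1 h at 37C. Detection reagent stopped reaction; luminescence read after 20 min as RLU.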
# Sequence of Cytochrome P450 2C9 (Homo sapiens) (P11712 whole entry, looked up): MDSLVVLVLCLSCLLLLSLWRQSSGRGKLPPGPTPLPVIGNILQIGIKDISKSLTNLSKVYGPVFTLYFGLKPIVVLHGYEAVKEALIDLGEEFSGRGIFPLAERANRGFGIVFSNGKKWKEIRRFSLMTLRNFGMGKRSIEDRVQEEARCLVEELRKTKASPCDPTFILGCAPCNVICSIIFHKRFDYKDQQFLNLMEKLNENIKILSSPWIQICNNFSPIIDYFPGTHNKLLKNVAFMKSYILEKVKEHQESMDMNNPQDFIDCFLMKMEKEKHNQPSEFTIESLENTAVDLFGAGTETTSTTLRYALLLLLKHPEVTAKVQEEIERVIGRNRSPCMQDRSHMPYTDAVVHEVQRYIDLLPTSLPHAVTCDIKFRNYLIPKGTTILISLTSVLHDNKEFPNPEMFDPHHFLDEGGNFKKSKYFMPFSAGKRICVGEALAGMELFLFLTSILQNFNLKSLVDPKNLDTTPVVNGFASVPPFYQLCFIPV
SMILES,Potency,"activity change, negative = inhibition"
O=C(/C=C/C=C/c1ccc2c(c1)OCO2)N1CCCCC1,10.7 µM (active),
N#Cc1cccc(-c2c[nH]c3ncnc(N4CCOCC4)c23)c1,2.39 µM (active),
CNc1nc(C)nc(N[C@H]2CCC[C@@H](C(=O)NCc3ccc(C#N)cc3C(F)(F)F)C2)n1,,18.8% (inactive)
Cc1ccccc1-n1nc(-c2c(-c3ccc(F)cc3)nn3c2NC[C@@H](CO)C3)ccc1=O,6.74 µM (active),
CCC(CC)CC1(C(=O)Nc2ccccc2SC(=O)C(C)C)CCCCC1,1.9 µM (active),
Nc1ncnc2c1C(=O)N(c1ccc(C3CCC(CC(=O)O)CC3)cc1)CCO2 (centres undefined),,-12.4% (inactive)
CCCCOc1nc(N)c2c(n1)N(Cc1cccc(CN3CCCC3)c1)CC(=O)N2,,-29.4% (inactive)
O=C(O)CC1CCC(c2ccc(-c3ccc(Nc4ccc(C(F)(F)F)nc4)cn3)cc2)CC1 (centres undefined),,8.58% (inactive)

# System: not listed separately
# Test: Primary qHTS for inhibitors of nuclear receptor binding SET domain protein 2 (NSD2) in an isogenic RCH-ACV NSD2 p.E1099K mutant (9B) (AID 1645876); further: nearly all actives have a fitted effect of over 70% in size
# Details: RCH-ACV NSD2 E1099K (9B) viability, CellTiter-Glo, 72 h; series mostly up to 44.9 µM; activity change, negative = viability loss: at the top concentration
SMILES,Potency,"activity change, negative = viability loss",outcome
O=C(COCC(=O)N1CCN(C(c2ccccc2)c2ccccc2)CC1)Nc1ccc(Cl)cc1C(=O)O,inactive,,
COc1cccc2c1c(O)c(C(=O)N(C)c1ccc(C(F)(F)F)cc1)c(=O)n2C,inactive,,
CC(=O)NC(Cc1c[nH]c2ccccc(=O)c12)C(=O)O (centres undefined),,2.2% (inactive),
CC(C)c1ccc2c(c1)CCC1[C@](C)(C(=O)O)CCC[C@]21C (some centres undefined),,-18.1% (inactive),
Cc1nc(-c2cccnc2)sc1C(=O)Nc1ccccc1-c1cn2c(CN3CCOCC3)csc2n1,inactive,,
COc1ccc(CC(NC(C)=O)C(=O)O)cc1 (centres undefined),,,inactive
CNc1nc(C)nc(N[C@H]2CCC[C@@H](C(=O)NCc3ccc(C#N)cc3C(F)(F)F)C2)n1,,-9.45% (inactive),
CCC(CC)CC1(C(=O)Nc2ccccc2SC(=O)C(C)C)CCCCC1,inactive,,
Nc1ncnc2c1C(=O)N(c1ccc(C3CCC(CC(=O)O)CC3)cc1)CCO2 (centres undefined),inactive,,
COc1ccc2[nH]c(S(=O)Cc3ncc(C)c(OC)c3C)nc2c1 (centres undefined),,-26.2% (inactive),
CCCCOc1nc(N)c2c(n1)N(Cc1cccc(CN3CCCC3)c1)CC(=O)N2,,2.23% (inactive),
Cn1cc(-c2c[nH]c3ncnc(N4CCOCC4)c23)cn1,,-15.6% (inactive),
C=C1C[C@@]2(O)O[C@@]3(C[C@H]2C(C)C)[C@@H](C)CC[C@@H]13,,,inactive
N#Cc1ccc(C2CCCc3cncn32)cc1 (centres undefined),,,inactive [at 17.3 µM]
O=C(O)CC1CCC(c2ccc(-c3ccc(Nc4ccc(C(F)(F)F)nc4)cn3)cc2)CC1 (centres undefined),,9.38% (inactive),
CCc1cccc2c3c([nH]c12)[C@@](CC)(CC(=O)O)OCC3,,7.2% (inactive),
Cc1c(Cc2ccc3ccccc3n2)c2cc(F)ccc2n1CC(=O)O,,,inactive
CC(C)N(CCCNC(=O)Nc1ccc(C(C)(C)C)cc1)C[C@H]1O[C@@H](n2ccc3c(N)ncnc32)[C@H](O)[C@@H]1O,,-17.8% (inactive),
Cc1cccc(-c2nn3c(c2-c2ccnc4ccc(C(N)=O)cc24)CCC3)n1,inactive,,
CC(=O)O[C@H]1C[C@@]2(C)[C@@H](CC[C@H]3[C@@]4(C)C=CC(=O)[C@@H](C)[C@@H]4[C@H](OC(C)=O)C(=O)[C@@]32C)/C1=C(\CCC=C(C)C)C(=O)O,,,inactive [at 17.3 µM]
C[C@@H]1O[C@@H](O[C@@H]2\C=C/C=C\C=C/C=C\C[C@H](C)OC(=O)/C=C\[C@H]3O[C@@H]3C[C@H](O)C[C@]3(O)C[C@@H](O)[C@@H](C(=O)O)[C@H](C2)O3)[C@H](O)[C@H](N)[C@@H]1O,,5.74% (inactive),
C/C(=C\CC/C(C)=C/CC[C@]1(C)CCc2cc(O)cc(C)c2O1)CC/C=C(\C)C(=O)O,,-29.1% [at 17.3 µM] (inactive),

# System: not listed separately
# Test: Primary qHTS for inhibitors of nuclear receptor binding SET domain protein 2 (NSD2) in an RCH-ACV wild type WT cells (2C) (AID 1645877); further: nearly all actives have a fitted effect of over 70% in size; further: potency means the concentration at half of the fitted maximal effect
# Details: RCH-ACV (leukaemia line) NSD2 WT (2C) viability, CellTiter-Glo, 72 h; series mostly up to 44.9 µM; activity change, negative = cell killing: at the top concentration
SMILES,Potency,"activity change, negative = cell killing",outcome
O=C(COCC(=O)N1CCN(C(c2ccccc2)c2ccccc2)CC1)Nc1ccc(Cl)cc1C(=O)O,inactive,,
COc1cccc2c1c(O)c(C(=O)N(C)c1ccc(C(F)(F)F)cc1)c(=O)n2C,inactive,,
N#CN1CCC[C@@H](n2nc(-c3ccc(Oc4ccc(F)cc4F)cc3)c(C(N)=O)c2N)C1,16.6 µM (active),,
CC(=O)NC(Cc1c[nH]c2ccccc(=O)c12)C(=O)O (centres undefined),,3.74% (inactive),
CC(C)c1ccc2c(c1)CCC1[C@](C)(C(=O)O)CCC[C@]21C (some centres undefined),,-19.6% (inactive),
Cc1nc(-c2cccnc2)sc1C(=O)Nc1ccccc1-c1cn2c(CN3CCOCC3)csc2n1,inactive,,
COc1ccc(CC(NC(C)=O)C(=O)O)cc1 (centres undefined),,,inactive
CNc1nc(C)nc(N[C@H]2CCC[C@@H](C(=O)NCc3ccc(C#N)cc3C(F)(F)F)C2)n1,,-2.51% (inactive),
CCC(CC)CC1(C(=O)Nc2ccccc2SC(=O)C(C)C)CCCCC1,inactive,,
Nc1ncnc2c1C(=O)N(c1ccc(C3CCC(CC(=O)O)CC3)cc1)CCO2 (centres undefined),inactive,,
CCCCOc1nc(N)c2c(n1)N(Cc1cccc(CN3CCCC3)c1)CC(=O)N2,,-5.75% (inactive),
Cn1cc(-c2c[nH]c3ncnc(N4CCOCC4)c23)cn1,23.1 µM (active),,
C=C1C[C@@]2(O)O[C@@]3(C[C@H]2C(C)C)[C@@H](C)CC[C@@H]13,,-12.4% (inactive),
N#Cc1ccc(C2CCCc3cncn32)cc1 (centres undefined),,-1.42% [at 17.3 µM] (inactive),
O=C(O)CC1CCC(c2ccc(-c3ccc(Nc4ccc(C(F)(F)F)nc4)cn3)cc2)CC1 (centres undefined),,7.78% (inactive),
CCc1cccc2c3c([nH]c12)[C@@](CC)(CC(=O)O)OCC3,,1.62% (inactive),
Cc1c(Cc2ccc3ccccc3n2)c2cc(F)ccc2n1CC(=O)O,,,inactive
CC(C)N(CCCNC(=O)Nc1ccc(C(C)(C)C)cc1)C[C@H]1O[C@@H](n2ccc3c(N)ncnc32)[C@H](O)[C@@H]1O,inactive and 18.6 µM (active),,
Cc1cccc(-c2nn3c(c2-c2ccnc4ccc(C(N)=O)cc24)CCC3)n1,inactive,,
CC(=O)O[C@H]1C[C@@]2(C)[C@@H](CC[C@H]3[C@@]4(C)C=CC(=O)[C@@H](C)[C@@H]4[C@H](OC(C)=O)C(=O)[C@@]32C)/C1=C(\CCC=C(C)C)C(=O)O,,3.97% [at 17.3 µM] (inactive),
C[C@@H]1O[C@@H](O[C@@H]2\C=C/C=C\C=C/C=C\C[C@H](C)OC(=O)/C=C\[C@H]3O[C@@H]3C[C@H](O)C[C@]3(O)C[C@@H](O)[C@@H](C(=O)O)[C@H](C2)O3)[C@H](O)[C@H](N)[C@@H]1O,,3.9% (inactive),
C/C(=C\CC/C(C)=C/CC[C@]1(C)CCc2cc(O)cc(C)c2O1)CC/C=C(\C)C(=O)O,,-29.1% [at 17.3 µM] (inactive),
Cc1ncc(Cl)cc1NCc1ccc(C(=O)NC(CC2CCCC2)C(=O)NC2CC2)s1 (centres undefined),14.8 µM (active),,

# Source: PubChem BioAssay (NCATS)
